# Measured values reported in the supplement of paper PMC6555819.
# What was measured:
# Assay in all cases: PBM binding z-score (relative to random genomic background probes); higher = stronger binding; sequences stand for … in GC…GCGATTGACAGCGTAGAATGAAGG
# [1] = tested on: PPARg:RXRa DBDmut IVT, anti-RXR (DBD mutation: RXRa K156A/R161A, NR concentration 270 nM, RXRa partner concentration 90 nM)
# Outline: (§1)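 Antibodies against each partner of ligand-free nuclear receptor dimers (one per run) detected binding on custom Agilent 4×180K protein-binding microarrays after 1 h incubation. The double-stranded probes had 34-nt variable regions carrying direct-repeat seeds, single-nucleotide variants, half-site ablations and random human genomic background sequences. Binding z-scores, from regression-normalized fluorescence, use the random background probes as reference.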
# [2] = tested on: PPARg:RXRa IVT, anti-PPARg (NR concentration 270 nM, RXRa partner concentration 90 nM)
# Outline: as §1
# [3] = tested on: PPARg DBDmut:RXRa IVT, anti-PPARg (DBD mutation: PPARg1 K132A/R137A, NR concentration 270 nM, RXRa partner concentration 90 nM)
# Outline: as §1
# [4] = tested on: PPARg DBDmut IVT, anti-PPARg (DBD mutation: PPARg1 K132A/R137A, NR concentration 270 nM)
# Outline: as §1
# [5] = tested on: PPARg homodimer (NR concentration 180 nM)
# Outline: as §1
# [6] = tested on: PXR:RXRa (NR concentration 270 nM, RXRa partner concentration 90 nM)
# Outline: as §1
# [7] = tested on: PXR homodimer (NR concentration 270 nM)
# Outline: as §1
# [8] = tested on: RARa:RXR (NR concentration 270 nM, RXRa partner concentration 90 nM)
# Outline: as §1
# [9] = tested on: RARa homodimer (NR concentration 270 nM)
# Outline: as §1
# [10] = tested on: RARb:RXRa (NR concentration 270 nM, RXRa partner concentration 90 nM)
# Outline: as §1
Sequence,PBM binding z-score [1],PBM binding z-score [2],PBM binding z-score [3],PBM binding z-score [4],PBM binding z-score [5],PBM binding z-score [6],PBM binding z-score [7],PBM binding z-score [8],PBM binding z-score [9],PBM binding z-score [10]
GGAACGAGGGCAAGCTGATAGCAGAGTTTGATGG,3.83,2.53,-0.705,-0.924,-0.391,0.149,0.429,-0.0859,-0.744,2.46
GGAACGAGGGCAAAGTTGACAGCATCTGTCGACG,4.28,4.82,1.12,0.308,0.924,1.91,0.0135,2.66,-0.5,2.65
ATCTCTAGGTAACAAGTTCACTGAAAGAGAGGAC,3.4,3.15,1.22,1.68,1.6,2.83,2.82,2.02,0.943,2.18
CCGATTAGGTTATGGGGCATTCAGGCAACGGTGA,2.29,2.29,-0.258,-1.33,1.18,0.0495,-0.245,0.615,0.0747,1.37
AGAATGAGGTTATTAAGATGAGGGAATTGCGGTC,2.83,1.97,1.19,0.341,1.28,1.03,0.85,1.22,1.23,1.41
CCTCGGAGGACAGAAGCTCAGAGCTGTCCGCTTT,-0.36,-1.19,-1.19,-2.47,-1.01,-1.09,-1.12,-1.41,-0.553,0.0741
CAAACTAGATCAAAGGTCAAAGTCGAGCCAACCA,4.3,6.8,1.17,1.55,4.96,5.7,1.84,6.94,2.11,4.83
GATACAGGGTCAGCTAGAGGCCAGATTATGGAAA,0.866,2.23,0.547,-0.0092,1.91,3.24,-0.0885,4.03,0.518,4.12
AGAATGAGGTTAAGATCAGGGAAACAGAATACAT,2.82,2.83,1.43,0.885,0.847,1.38,0.732,2.08,0.481,2.01
CCTAGCAGGCCAATCTTGGTCACTCAAGGCTTGA,1.37,0.831,-0.756,-1.03,-0.618,-0.565,-0.712,-0.332,-1.07,0.275
CCGAGTAGGTTAGGGGGCATTCAGGCAACGGTGA,2.55,4.72,4.62,4.7,2.25,2.19,1.47,2.41,0.807,2.11
AGAATGAGGTTAAGGTCAGGGAAACAGAATACAT,3.24,4.55,1.51,0.964,3.35,3.77,1.59,4.47,2.44,4.27
ACCAGTTGGTCAGCTGAGGTCACACACAATTCGG,1.19,2.26,0.45,-0.406,2.59,5.42,2.07,4.41,0.742,3.71
CCTAGCAGGCCAGGGCCACTCAAGCATTTCGCTT,-0.0979,-0.384,-1.54,-0.795,-0.711,-1.11,-0.775,-0.903,-0.897,0.21
ATACCAAGGTGATCGTCAGGTCGTTGATACTAAC,0.522,1.08,0.616,-0.131,0.369,1.24,0.399,1.23,-0.256,1.12
CCTGCTAGGTCAATGGTCAGTTAAAGCAGCTCGC,4.28,3.9,-0.811,-0.609,1.46,0.845,-0.135,1.69,-0.34,3.95
CGTCCAAGGGCAAGGTCAGTGAAAGAGACTCGAA,0.735,1.62,-1.01,-1.55,0.963,1.68,-0.101,2.16,0.0198,3.94
ATATGTAGATTAGCTGGGGTCATTCAGACTAGGC,1.08,1.54,1.36,1.4,1.47,5.46,2.56,5.47,1.07,2.59
CCTTACGGGTCATGGTTATAGCACGGGTGGTACG,1.34,3.31,0.473,-0.548,1.58,2.96,0.0669,3.6,0.484,3.64
